# Measured values taken from PubChem BioAssay (EPA / NIEHS).
# Results filed as inconclusive are left out. Activity calls are given as the source filed them. Rule for the calls: active = hit-call score of the fitted dose curve at least 0.9, where 1 is the maximum; inconclusive = response in the unintended direction; inactive = score below 0.9.
# Read-out: Broad substrate specificity ATP-binding cassette transporter ABCG2 (Homo sapiens) (UniProt Q9UNQ0)
# Assay: CLD_ABCG2_6hr: CellzDirect (CLD) Gene Expression Assay for ABC Transporter (ABCG2) at 6 hours (AID 2283660)
# Outline: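 Primary human hepatocytes dosed daily with chemicals at multiple concentrations (0.2% DMSO vehicle), harvested 6 h after dosing. ABCG2 mRNA induction read by quantitative nuclease protection assay (qNPA) chemiluminescence; gain of signal fitted against DMSO baseline.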
# Sequence of Broad substrate specificity ATP-binding cassette transporter ABCG2 (Homo sapiens) (Q9UNQ0 whole entry, looked up): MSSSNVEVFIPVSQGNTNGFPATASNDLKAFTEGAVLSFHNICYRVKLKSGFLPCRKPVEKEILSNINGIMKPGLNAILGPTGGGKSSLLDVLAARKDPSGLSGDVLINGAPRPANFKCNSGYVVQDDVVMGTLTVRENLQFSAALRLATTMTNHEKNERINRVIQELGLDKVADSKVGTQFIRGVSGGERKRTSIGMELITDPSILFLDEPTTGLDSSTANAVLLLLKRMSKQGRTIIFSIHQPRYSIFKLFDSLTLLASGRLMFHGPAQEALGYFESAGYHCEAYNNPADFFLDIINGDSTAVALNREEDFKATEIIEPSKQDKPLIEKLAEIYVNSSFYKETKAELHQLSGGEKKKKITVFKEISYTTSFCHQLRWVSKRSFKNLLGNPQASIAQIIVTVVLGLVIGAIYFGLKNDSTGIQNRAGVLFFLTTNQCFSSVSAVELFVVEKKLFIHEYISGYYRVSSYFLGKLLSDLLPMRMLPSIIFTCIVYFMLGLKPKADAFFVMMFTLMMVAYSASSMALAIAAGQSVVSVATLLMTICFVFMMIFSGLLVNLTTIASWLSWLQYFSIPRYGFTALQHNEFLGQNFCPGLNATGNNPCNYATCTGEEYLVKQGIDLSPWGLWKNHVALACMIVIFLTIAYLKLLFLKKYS
row,SMILES,outcome
1,COP(=S)(OC)Oc1ccc([N+](=O)[O-])cc1,inactive
2,O=C(O)C(F)(F)C(F)(F)C(F)(F)C(F)(F)C(F)(F)C(F)(F)C(F)(F)F,inactive
3,CCC(C)(NC(=O)c1cc(Cl)c(C)c(Cl)c1)C(=O)CCl (stereo unspecified),inactive
4,COC(=O)c1ccccc1S(=O)(=O)NC(=O)N(C)c1nc(C)nc(OC)n1,inactive
5,O=C1c2ccccc2C(=O)N1SC(Cl)(Cl)Cl,inactive
6,Clc1ccccc1-c1nnc(-c2ccccc2Cl)nn1,inactive
7,CNC(=O)Oc1ccccc1OC(C)C,inactive
8,COC(=O)c1ccccc1CS(=O)(=O)NC(=O)Nc1nc(OC)cc(OC)n1,inactive
9,CN1CSC(=S)N(C)C1,inactive
10,CNC(=O)/C=C(\C)OP(=O)(OC)OC,inactive
11,C[C@H]1[C@H](c2ccc(Cl)cc2)SC(=O)N1C(=O)NC1CCCCC1,inactive
12,CCc1ccc(C(=O)NN(C(=O)c2cc(C)cc(C)c2)C(C)(C)C)cc1,inactive
13,CCOCN(C(=O)CCl)c1c(C)cccc1CC,inactive
14,COP(=O)(OC)OC=C(Cl)Cl,inactive
15,COc1cc(OC)nc(NC(=O)NS(=O)(=O)c2cc(NC=O)ccc2C(=O)N(C)C)n1,inactive
16,O=C(O)CCCOc1ccc(Cl)cc1Cl,inactive
17,O=[N+]([O-])/N=C1\NCCN1Cc1ccc(Cl)nc1,inactive
18,Oc1ccc(Cl)cc1Cc1ccccc1,inactive
19,CC(C)N(C(=O)COc1nnc(C(F)(F)F)s1)c1ccc(F)cc1,inactive
20,CCCN(CCC)c1c([N+](=O)[O-])cc(C(F)(F)F)cc1[N+](=O)[O-],inactive
21,CC1(c2ccc(Oc3ccccc3)cc2)OC(=O)N(Nc2ccccc2)C1=O (stereo unspecified),inactive
